# Measured values reported in PubChem BioAssay.
# Active and inactive are the calls of the source.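 The calls were made as follows: active = viability loss from added drug above about 55%, and viability with drug at most 40%, in both replicates (limit read from the data, passing the limit was not always enough); inconclusive = both conditions met in only one replicate; inactive = neither replicate meets both conditions.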
# Assay: MRP1 drug-resistance reversers in H69AR cells – cell-based, doxorubicin co-treatment, pilot screen (AID 601)
# Conditions: H69AR cells + 2 uM doxorubicin, CellTiter-Glo, 72 h; at 10 µM; stronger effect = higher value
row,SMILES,differential viability (reversal)
1,COCCNC(=O)c1cc(-c2cccs2)on1,23.6% (inactive)
2,CC(C)c1nnc(NC(=O)C2CCCCC2)s1,5.75% (inactive)
3,Cc1nc2ccc(S(=O)(=O)NC(C(=O)Nc3nccs3)C(C)C)cc2s1 (stereo not given),5.42% (inactive)
4,O=C(Cn1c(=O)[nH]c2ccsc2c1=O)NC1CCCCCC1,-2.65% (inactive)
5,CCCCN(C)Cc1c(O)ccc2c(-c3ccccc3)cc(=O)oc12,8.13% (inactive)
6,O=C(CN1CCN(Cc2ccccc2F)C1=O)NCc1cccnc1,17% (inactive)
7,O=c1c2ccccc2nc2n1CCN2,26.2% (inactive)
8,O=C(CSc1nnc(Cn2c(=O)sc3ccccc32)n1-c1ccccc1)Nc1nccs1,0.24% (inactive)
9,Cc1ccc(-n2nc(C)c3cc(C(=O)O)sc32)cc1,0.315% (inactive)
10,CCOC(=O)c1oc2c(CN3CCN(C)CC3)c(O)ccc2c(=O)c1-c1ccccc1OC,-0.225% (inactive)
11,CCCCn1c(NCc2ccccc2O)nc2ccccc21,4.67% (inactive)
12,Cc1cc2ncc(-c3ccc(Cl)cc3)c(N)n2n1,-0.45% (inactive)
13,CC1(C(=O)NC2CCCCC2)CCC(=O)N1Cc1cccs1 (stereo not given),-5.18% (inactive)
14,CCc1cc(=O)n2[nH]c(C)c(-c3ccccc3OC)c2n1,5.22% (inactive)
15,Cc1nnc(SCCn2c(N3CCC(Cc4ccccc4)CC3)nc3c2c(=O)[nH]c(=O)n3C)s1,8.24% (inactive)
16,O=C(C1CCCN(S(=O)(=O)c2cccnc2)C1)N1CCn2c1nc1ccccc12 (stereo not given),9.65% (inactive)
17,CCOC(=O)c1ccc(NC(=O)Cn2cc3c(n2)CCC(C)C3)cc1 (stereo not given),-7.62% (inactive)
18,Cc1cc(C)cc(N(CC(=O)Nc2cccc(C)n2)S(=O)(=O)c2c(C)noc2C)c1,11.8% (inactive)
19,COc1ccc(-c2nnc(SCC(=O)N3CCOCC3)o2)cc1OC,3.41% (inactive)
20,Cc1c(C(=O)OCc2ccccc2)[nH]c2c1C(=O)CC(c1ccco1)C2 (stereo not given),-2.23% (inactive)

row,SMILES,differential viability (reversal)
1,CCCn1cc(SCC(N)=O)c2ccccc21,-13.4% (inactive)
2,CC1CCCCN1CCNC(=O)C1CCN(S(=O)(=O)c2cccc3cccnc23)CC1 (stereo not given),4.43% (inactive)
3,Cc1onc(-c2ccccc2Cl)c1C(=O)N1CCc2ccccc21,-9.1% (inactive)
4,O=C(c1ccc(CNc2c(N3CCCC3)c(=O)c2=O)cc1)N1CCc2ccccc2C1,2.69% (inactive)
5,Cc1cccc(-n2ncc3c(NCc4cccnc4)ncnc32)c1,-3.23% (inactive)
6,COc1cccc2cc(C(=O)OC3CCN(C)CC3)c(=O)oc12,18.2% (inactive)
7,CCOc1ccccc1NC(=O)CC1Nc2cc(C)c(C)cc2NC1=O (stereo not given),-25.8% (inactive)
8,COC(=O)C(C)Sc1nnc2n(-c3cccc(C)c3)c(=O)c3c4c(sc3n12)CCCC4 (stereo not given),64.7% (active)
9,Cc1c(NC(=O)C2CCCCN2S(=O)(=O)c2ccc(Cl)cc2)c(=O)n(-c2ccccc2)n1C (stereo not given),-6.92% (inactive)
10,CCC(=O)c1cc(F)c(N2CCN(C(=O)c3ccco3)CC2)cc1C,-8.33% (inactive)
11,Cc1cccc(C2CC(c3ccccc3)Nc3nc(N)nn32)c1 (stereo not given),8.54% (inactive)
12,Cc1ccc(C)c(NC(=O)CSc2nnc(-c3ccccc3)o2)c1,9.51% (inactive)
13,CCCCN(CC)CCNC(=O)c1cc2c(C)nc3ccccc3c2o1,2.99% (inactive)
14,O=C(Nc1ccccc1)C1=C(O)CC(c2ccoc2)CC1=Nc1ccccc1 (stereo not given),-6.7% (inactive)
15,COc1ccc(OCc2nc(C#N)c(N3CCN(c4ccc(OC)cc4)CC3)o2)cc1,15% (inactive)
16,CCOc1cccc(OCCCCn2ccnc2)c1,-3.44% (inactive)
17,COc1ccc(OC)c(C2CC(=O)NC(SC)=C2C#N)c1 (stereo not given),11.6% (inactive)
18,Cc1cc(NC(=O)c2cccc(S(=O)(=O)N3CC(c4ccccc4)CC3=O)c2)no1 (stereo not given),6.25% (inactive)
19,O=C(Cn1nc(Cc2ccncc2)c2ccccc2c1=O)N1CCN(C(=O)c2ccco2)CC1,-8.19% (inactive)
20,COC(=O)c1sc(NC(=O)COc2ccccc2OC)nc1C,11.6% (inactive)

# Same assay, conditions: H69AR cells + 2 uM doxorubicin, CellTiter-Glo, 72 h; measured here: viability with 2 uM doxorubicin; at 10 µM; stronger effect = lower value
row,SMILES,viability [%]
1,COCCNC(=O)c1cc(-c2cccs2)on1,61.1
2,CC(C)c1nnc(NC(=O)C2CCCCC2)s1,93.8
3,Cc1nc2ccc(S(=O)(=O)NC(C(=O)Nc3nccs3)C(C)C)cc2s1 (stereo not given),90.3
4,O=C(Cn1c(=O)[nH]c2ccsc2c1=O)NC1CCCCCC1,97
5,CCCCN(C)Cc1c(O)ccc2c(-c3ccccc3)cc(=O)oc12,88.6
6,O=C(CN1CCN(Cc2ccccc2F)C1=O)NCc1cccnc1,90.4
7,O=c1c2ccccc2nc2n1CCN2,83.3
8,O=C(CSc1nnc(Cn2c(=O)sc3ccccc32)n1-c1ccccc1)Nc1nccs1,84
9,Cc1ccc(-n2nc(C)c3cc(C(=O)O)sc32)cc1,86.8
10,CCOC(=O)c1oc2c(CN3CCN(C)CC3)c(O)ccc2c(=O)c1-c1ccccc1OC,93.3
11,CCCCn1c(NCc2ccccc2O)nc2ccccc21,83.4
12,Cc1cc2ncc(-c3ccc(Cl)cc3)c(N)n2n1,83.1
13,CC1(C(=O)NC2CCCCC2)CCC(=O)N1Cc1cccs1 (stereo not given),90.5
14,CCc1cc(=O)n2[nH]c(C)c(-c3ccccc3OC)c2n1,95
15,Cc1nnc(SCCn2c(N3CCC(Cc4ccccc4)CC3)nc3c2c(=O)[nH]c(=O)n3C)s1,71.1
16,O=C(C1CCCN(S(=O)(=O)c2cccnc2)C1)N1CCn2c1nc1ccccc12 (stereo not given),86.1
17,CCOC(=O)c1ccc(NC(=O)Cn2cc3c(n2)CCC(C)C3)cc1 (stereo not given),99.5
18,Cc1cc(C)cc(N(CC(=O)Nc2cccc(C)n2)S(=O)(=O)c2c(C)noc2C)c1,73.8
19,COc1ccc(-c2nnc(SCC(=O)N3CCOCC3)o2)cc1OC,92.7
20,Cc1c(C(=O)OCc2ccccc2)[nH]c2c1C(=O)CC(c1ccco1)C2 (stereo not given),8.71

row,SMILES,viability [%]
1,CCCn1cc(SCC(N)=O)c2ccccc21,105
2,CC1CCCCN1CCNC(=O)C1CCN(S(=O)(=O)c2cccc3cccnc23)CC1 (stereo not given),95.8
3,Cc1onc(-c2ccccc2Cl)c1C(=O)N1CCc2ccccc21,88.1
4,O=C(c1ccc(CNc2c(N3CCCC3)c(=O)c2=O)cc1)N1CCc2ccccc2C1,92.6
5,Cc1cccc(-n2ncc3c(NCc4cccnc4)ncnc32)c1,91.2
6,COc1cccc2cc(C(=O)OC3CCN(C)CC3)c(=O)oc12,86.5
7,CCOc1ccccc1NC(=O)CC1Nc2cc(C)c(C)cc2NC1=O (stereo not given),85
8,COC(=O)C(C)Sc1nnc2n(-c3cccc(C)c3)c(=O)c3c4c(sc3n12)CCCC4 (stereo not given),18.4
9,Cc1c(NC(=O)C2CCCCN2S(=O)(=O)c2ccc(Cl)cc2)c(=O)n(-c2ccccc2)n1C (stereo not given),98.2
10,CCC(=O)c1cc(F)c(N2CCN(C(=O)c3ccco3)CC2)cc1C,96.3
11,Cc1cccc(C2CC(c3ccccc3)Nc3nc(N)nn32)c1 (stereo not given),99.5
12,Cc1ccc(C)c(NC(=O)CSc2nnc(-c3ccccc3)o2)c1,80.1
13,CCCCN(CC)CCNC(=O)c1cc2c(C)nc3ccccc3c2o1,82.4
14,O=C(Nc1ccccc1)C1=C(O)CC(c2ccoc2)CC1=Nc1ccccc1 (stereo not given),79.7
15,COc1ccc(OCc2nc(C#N)c(N3CCN(c4ccc(OC)cc4)CC3)o2)cc1,79
16,CCOc1cccc(OCCCCn2ccnc2)c1,88.8
17,COc1ccc(OC)c(C2CC(=O)NC(SC)=C2C#N)c1 (stereo not given),82.8
18,Cc1cc(NC(=O)c2cccc(S(=O)(=O)N3CC(c4ccccc4)CC3=O)c2)no1 (stereo not given),91.3
19,O=C(Cn1nc(Cc2ccncc2)c2ccccc2c1=O)N1CCN(C(=O)c2ccco2)CC1,94.2
20,COC(=O)c1sc(NC(=O)COc2ccccc2OC)nc1C,83.5
